# According to PubChem BioAssay (NCI):
# The panel holds about 83,000 compounds, 20% with a hit somewhere; the sample as a whole holds those more often.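 Activity criterion: percent growth below 10, measured after cells in 96-well plates were exposed to a single compound concentration for 48 hours.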 Values without a mark were called inactive. The source made the active and inactive calls.
# Key:
# Assay in all cases: NCI-60 one-dose screen, 48 h (100 = growth as untreated, 0 = no growth, -100 = all killed)
# Settings in all cases: 10 µM unless noted
# SR leukemia = tested on: SR leukemia
# OVCAR-5 ovarian = tested on: OVCAR-5 ovarian
# OVCAR-4 ovarian = tested on: OVCAR-4 ovarian
# SK-OV-3 ovarian = tested on: SK-OV-3 ovarian
# IGROV1 ovarian = tested on: IGROV1 ovarian
# OVCAR-3 ovarian = tested on: OVCAR-3 ovarian
# NCI/ADR-RES ovarian = tested on: NCI/ADR-RES ovarian
# RPMI-8226 leukemia = tested on: RPMI-8226 leukemia
# OVCAR-8 ovarian = tested on: OVCAR-8 ovarian
# HS 578T breast = tested on: HS 578T breast
Structure (SMILES),growth (SR leukemia),growth (OVCAR-5 ovarian),growth (OVCAR-4 ovarian),growth (SK-OV-3 ovarian),growth (IGROV1 ovarian),growth (OVCAR-3 ovarian),growth (NCI/ADR-RES ovarian),growth (RPMI-8226 leukemia),growth (OVCAR-8 ovarian),growth (HS 578T breast)
O=C(O)C1C(c2ccccc2)c2ccccc2C(O)C1CO (stereo unspecified),99.6%,101%,108%,94.9%,118%,134%,109%,–,–,–
O=c1ccn(C2CC=C(CO)O2)c(=O)[nH]1 (stereo unspecified),–,102%,110%,102%,86.2%,107%,116%,84.5%,103%,112%
NS(=O)(=O)c1ccc(-n2ncc3c(SCc4ccccc4)ncnc32)cc1,–,99.7%,104%,108%,85.9%,99.4%,101%,91.9%,96.1%,97.3%
COc1ccc(N2CCN(CC(=O)N3CCN(c4nnc(-c5ccccc5)c(-c5ccccc5)n4)CC3)CC2)cc1,–,90.3%,49.8%,80.7%,–,49.5%,49.9%,1.97% (active),–,54.7%
COc1cc(/C=C/C(=O)CC(=O)/C=C/c2ccc(OC(=O)C3C4CC5CC(C4)CC3C5)c(OC)c2)ccc1OC(=O)C1C2CC3CC(C2)CC1C3 (stereo unspecified),–,87.2%,105%,110%,33.3%,118%,107%,112%,97.2%,129%
Cc1sc2nc3c4ccccc4c(NCCCN(C)C)nn3c(=O)c2c1C,–,71%,65.8%,65.7%,23.4%,59.2%,66.8%,-56.4% (active),–,71.6%
CCCCCCCCCCN1CCC(N2CCCCC2)CC1,–,41.5%,53.7%,20.9%,–,20.1%,49.7%,-44.8% (active),-1.39% (active),-5.23% (active)
COc1ccc2c(c1)sc1nc(-c3ccc(N(C)C)cc3)cn12,–,98.8%,–,82.6%,15.8%,88.5%,76.8%,33%,95.2%,122%
CCOc1cc(/C=C/C(=O)C(C(=O)/C=C/c2ccc(OC(=O)CNc3nnc(C)s3)c(OCC)c2)C(=O)CNc2nnc(C)s2)ccc1OC(=O)CNc1nnc(C)s1,–,-11.7% (active),23.1%,43.6%,-53.7% (active),11.3%,7.78% (active),-68.3% (active),–,10.1%
CCN(CC)c1ccc(C(=C2C=CC(=[N+](CC)Cc3cccc(S(=O)(=O)O)c3)C=C2)c2ccc(N(CC)Cc3cccc(S(=O)(=O)O)c3)cc2)cc1,–,68.2%,67.1%,85.3%,16.1%,14.2%,92.6%,-43.1% (active),–,71.9%
COc1ccc(CC(=O)Nc2nn3c(-c4cc(C(F)(F)F)cc(C(F)(F)F)c4)nnc3s2)cc1,–,96%,66.3%,–,59.9%,53.5%,69.1%,39.7%,65%,75.6%
O=C(O)C1CCN(S(=O)(=O)c2ccc(-c3ccccc3)cc2)CC1,–,125%,106%,111%,–,112%,117%,58.7%,81.4%,113%
O=C(CN1CCN(c2ccc(Cl)cc2)CC1)N1CCN(c2nnc(-c3ccc(Cl)cc3)c(-c3ccc(Cl)cc3)n2)CC1,–,103%,74.2%,111%,37.7%,78.4%,72.9%,8.48% (active),–,71.7%
COc1cc(-c2n[nH]nc2-c2ccccn2)cc(OC)c1OC,–,100%,88.2%,98.5%,78.2%,102%,77.9%,85.1%,–,98%
COc1ccc(N2CCN(CC(=O)N3CCN(c4nnc(-c5ccc(Cl)cc5)c(-c5ccc(Cl)cc5)n4)CC3)CC2)cc1,–,91.6%,55.5%,99.5%,–,52%,61.7%,-14.8% (active),–,52.9%
Cc1c2oc3c(C)ccc(C(=O)OC(C)C4NC(=O)C(C(C)C)N(C)C(=O)CN(C)C(=O)C5CCCN5C(=O)C(C(C)C)NC4=O)c3nc-2c(C(=O)OC(C)C2NC(=O)C(C(C)C)N(C)C(=O)CN(C)C(=O)C3CCCN3C(=O)C(C(C)C)NC2=O)c(N)c1=O (stereo unspecified),–,14.6%,–,22.5%,7.56% (active),5.3% (active),16.9%,–,–,-2.72% (active)

Structure (SMILES),growth (SR leukemia),growth (OVCAR-5 ovarian),growth (OVCAR-4 ovarian),growth (SK-OV-3 ovarian),growth (IGROV1 ovarian),growth (OVCAR-3 ovarian),growth (NCI/ADR-RES ovarian),growth (RPMI-8226 leukemia),growth (OVCAR-8 ovarian),growth (HS 578T breast)
Cc1cc(C)c2c(N)c3cccc(C)c3nc2n1,–,-22.9% (active),2.47% (active),2.68% (active),-38.1% (active),-35.7% (active),-28.9% (active),-35% (active),–,73.2%
O=Nc1c2cccnc2n2nnc3ccc(Cl)cc3c12,–,94.9%,-27.7% (active),92.2%,–,-29.5% (active),54.8%,-63.1% (active),-26.8% (active),70%
Cc1ccc(S(=O)(=O)N2CCN(C(=O)CSc3nc4ccc(C)cc4[nH]3)CC2)cc1,–,117%,–,114%,–,111%,107%,108%,74.5%,126%
CCSCC1CC(O)(c2ccccc2)C(c2ccccc2)C(c2ccc(Cl)cc2)O1 (stereo unspecified),–,24.7%,33.8%,9.49% (active),32.6%,-26.4% (active),17.1%,4.54% (active),–,-11% (active)
C[C@H]1C(=O)N2c3ccccc3[C@@]3(O)C[C@@H](n4cnc5ccccc5c4=O)C(=O)N1[C@@H]23,–,110%,109%,104%,–,115%,104%,125%,91.7%,32.9%
CC(=O)/C(=C/c1ccc(Cl)cc1)C(=O)c1ccccc1,–,111%,79.7%,101%,91.6%,91.3%,85.2%,34.8%,89.2%,–
CC(C)N(Cc1ccccc1)c1c(Cl)ssc1=O,–,107%,104%,93.7%,-9.19% (active),92.5%,107%,115%,–,109%
COc1ccc2c(=O)c(OC)c(-c3cc(OC)c(OC)c(OC)c3)oc2c1,–,101%,96.6%,114%,–,98.6%,83.9%,92.6%,–,91.9%
O=C(/C=C/c1ccc([N+](=O)[O-])cc1)c1ccc2c3c(cccc13)CC2,–,89.8%,75.8%,91.4%,–,66.9%,83.3%,-14.1% (active),–,-4.95% (active)
O=C(Nc1nn2c(-c3cc(C(F)(F)F)cc(C(F)(F)F)c3)nnc2s1)C1CCCC1,–,18.6%,18.8%,5.54% (active),40%,22.9%,2.45% (active),20.5%,12%,21.6%
O=C(Nc1nc2ccc(OC(F)(F)F)cc2s1)c1ccc(F)cc1,–,43%,25.5%,4.63% (active),31.1%,-37.8% (active),6.2% (active),–,17.8%,38.6%
CN(C)CCCNc1nn2c(=O)c3ccccc3nc2c2ccccc12,–,80.9%,77.4%,54.6%,-12.2% (active),57.7%,72.7%,48.8%,–,61.6%
CCN(CC)CCOCC[C@H]1CC[C@H]2[C@@H]3[C@H](C)Cc4cc(OS(N)(=O)=O)ccc4[C@H]3CC[C@]12C,–,-50.1% (active),8.49% (active),-94.8% (active),–,-86.5% (active),-70.2% (active),-56.4% (active),–,-44.6% (active)
COC(=O)c1c(NC(=O)CSc2nnnn2-c2ccc(OC)cc2)sc(C)c1C,–,103%,94.5%,95.9%,–,99.2%,83.9%,89.8%,87%,31.7%
[N-]=[N+]=NCc1cccc(/C(O)=C/C(=O)C(=O)O)c1,–,63.5%,94.9%,107%,–,126%,78.6%,90.7%,79.4%,82.6%
O=C(/C=C/c1c(-c2ccccc2)[nH]c2ccccc12)S(=O)(=O)c1ccccc1,–,100%,80.1%,89.5%,51.8%,68.9%,16.4%,21.4%,–,90.1%
